Potency data for 66 compounds are collected here from ChEMBL document CHEMBL1201862, “PubChem BioAssay data set” (2004).

The whole screen tested about 400,000 compounds, of which about 2,100 (0.53%) were called active. Another 14% or so got no clear call; they are omitted. No rule for the calls is given here. Many of the other results were omitted from the sample, so actives are more common in it than they were.

The target in the test is Ataxin-2 (Homo sapiens) (UniProt Q99700). The test can be described thus: qHTS for Inhibitors of ATXN expression. Format: functional. A general note: qHTS replaces the single test concentration by a dilution series.
Chain of Ataxin-2 (Homo sapiens) (Q99700 whole entry): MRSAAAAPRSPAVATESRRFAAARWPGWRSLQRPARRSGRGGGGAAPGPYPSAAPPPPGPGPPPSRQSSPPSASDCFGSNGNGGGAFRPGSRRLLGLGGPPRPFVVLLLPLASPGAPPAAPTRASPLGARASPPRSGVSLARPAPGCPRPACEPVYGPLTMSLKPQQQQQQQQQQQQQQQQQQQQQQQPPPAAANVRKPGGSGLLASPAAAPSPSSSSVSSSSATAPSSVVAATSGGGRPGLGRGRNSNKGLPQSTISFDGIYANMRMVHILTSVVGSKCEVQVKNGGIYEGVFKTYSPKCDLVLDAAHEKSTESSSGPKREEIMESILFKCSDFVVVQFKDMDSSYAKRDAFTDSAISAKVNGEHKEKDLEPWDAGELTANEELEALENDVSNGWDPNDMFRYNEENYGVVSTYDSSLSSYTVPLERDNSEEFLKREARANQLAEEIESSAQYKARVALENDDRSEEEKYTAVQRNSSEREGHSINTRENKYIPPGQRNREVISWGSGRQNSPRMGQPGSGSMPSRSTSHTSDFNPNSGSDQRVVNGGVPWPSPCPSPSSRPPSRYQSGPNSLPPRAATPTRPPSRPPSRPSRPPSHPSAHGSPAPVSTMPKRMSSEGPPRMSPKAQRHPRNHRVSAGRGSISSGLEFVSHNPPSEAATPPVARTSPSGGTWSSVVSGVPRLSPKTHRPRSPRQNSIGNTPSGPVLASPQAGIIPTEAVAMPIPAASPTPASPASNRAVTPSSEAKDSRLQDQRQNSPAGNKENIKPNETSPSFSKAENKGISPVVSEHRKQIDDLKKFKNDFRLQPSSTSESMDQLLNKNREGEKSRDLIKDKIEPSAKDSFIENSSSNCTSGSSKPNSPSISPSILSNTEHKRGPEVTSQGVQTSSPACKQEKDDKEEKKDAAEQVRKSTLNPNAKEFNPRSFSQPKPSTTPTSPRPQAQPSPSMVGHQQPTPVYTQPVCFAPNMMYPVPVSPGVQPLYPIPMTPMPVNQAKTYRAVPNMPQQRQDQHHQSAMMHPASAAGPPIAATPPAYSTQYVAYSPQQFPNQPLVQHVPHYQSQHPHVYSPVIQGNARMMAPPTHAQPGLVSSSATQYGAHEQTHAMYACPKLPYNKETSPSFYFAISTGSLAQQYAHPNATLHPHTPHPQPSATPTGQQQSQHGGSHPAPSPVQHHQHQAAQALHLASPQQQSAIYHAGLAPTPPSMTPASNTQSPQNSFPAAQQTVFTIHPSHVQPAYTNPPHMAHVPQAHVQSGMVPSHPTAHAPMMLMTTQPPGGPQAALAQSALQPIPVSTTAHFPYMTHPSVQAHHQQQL
As to `COc1ccc(C(=O)OCCOc2ccccc2C(C)=O)c(O)c1`, the Potency entry was “inactive”. The result for `O=C1[C@H](Cc2ccccc2)NCC=CC[C@@H](c2ccc(Cl)cc2)N1Cc1ccc(Cl)cc1` reads 28.2 µM (active); that for `Cc1ccc(-c2cn3nc(-c4ccccc4)c(-c4ccccc4)nc3n2)cc1`, “inactive”. As for `O=C(O)c1ccc2c(c1)ncn2C1CCCC1`, the entry is “inactive”; as for `CCN(CC)C(=O)c1cc2c(=O)n3cccc(C)c3nc2s1`, “inactive”.

For the compound `OC[C@@H]1[C@@H](c2ccccc2)C(c2cccc(Cl)c2)=NN1c1ccccc1`, the Potency result is “inactive”. As for `CN(C)CCNC(=O)c1cccc(-c2cnc3c(NC=O)cc(-c4cccc(F)c4)cn23)c1`, the figure is 31.6 µM (active). As for `O=S(=O)(N/N=C1\CCCc2ccccc21)c1ccccc1`, the entry is “inactive”; as for `CCn1c(NCc2ccc(OC)cc2)nc2ccccc21`, “inactive”; as for `Cc1cc(S(=O)(=O)NC2CC(C)(C)NC(C)(C)C2)c(Cl)cc1Cl`, “inactive”. The result for `COCc1cc(O)nc(SCCS(=O)(=O)c2ccc(Cl)cc2Cl)n1` reads 11.2 µM (active); that for `NS(=O)(=O)c1ccc(S(=O)(=O)c2ccccc2)nc1`, “inactive”; that for `Cc1cccn2c(=O)c3cc(C#N)c(=O)n(-c4nnc(SCc5ccc(F)cc5)s4)c3nc12`, “inactive”. Turning to `CCCn1nnc(NC(=S)NC(=O)c2ccccc2OC)n1`, the Potency result was “inactive”. The result for `O=C(NC(=S)NCc1ccco1)c1ccc(Br)cc1` reads “inactive”; that for `Cc1c(NS(=O)(=O)c2cc([N+](=O)[O-])ccc2Cl)c(=O)n(-c2ccccc2)n1C`, “inactive”; that for `O=C(CCn1nnc2ccccc21)N/N=C\Cc1ccccc1`, “inactive”. The result for `COc1ccc(-c2nc(NC(=O)c3ccc(OCC(=O)N4CCOCC4)c(OC)c3)sc2C)cc1` reads 15.8 µM (active). The result for `COc1ccc(C2CC(c3cccs3)=NN2c2ccccc2)cc1` (stereo unspecified) reads “inactive”.

On to `Cc1cccc(N2C(=O)CC(NNc3nc4ccccc4s3)C2=O)c1` (stereo unspecified), for which the Potency result was “inactive”. The result for `O=c1cc(-c2ccccc2)c2ccc3c(c2o1)CN(Cc1cccc(Cl)c1)CO3` reads “inactive”; that for `COc1ccc(CCn2c(=N)c(C(=O)NCC3CCCO3)cc3c(=O)n4ccccc4nc32)cc1` (stereo unspecified), 15.8 µM (active). Consider `O=C1c2[nH]nc(-c3ccc(Br)cc3)c2C(c2cccc(O)c2)N1c1ccc(Cl)cc1` (stereo unspecified), for which the Potency was 28.2 µM (active). As for `O=c1nc2n(-c3ccccc3F)c3ccccc3cc-2c(=O)[nH]1`, the entry is “inactive”; as for `COc1ccc(-c2nc(CCl)cs2)cc1OC`, “inactive”; as for `Cc1cc(C)c(C#N)c(SCC(=O)C2CC2)n1`, “inactive”. The result for `Cc1nnc(SC(=O)N2c3ccccc3Sc3ccccc32)s1` reads 25.1 µM (active); that for `Cc1cc(C)c(C(=O)CSc2nc(C)cc(C)c2C(N)=O)c(C)c1`, “inactive”; that for `Cc1ccc(NNC2=C3N=NN=C3C=CC2=O)cc1`, 44.7 µM (active). The result for `COc1ccc(Nc2nc3c(C)cccc3cc2C#N)cc1` reads “inactive”; that for `COCCCn1c(=N)c(C(=O)NCC2CCCO2)cc2c(=O)n3cccc(C)c3nc21` (stereo unspecified), “inactive”.

In the case of `CCCC(=O)Nc1nn(CCC)c2nc3ccccc3cc12`, the Potency result was “inactive”. On to `COC(=O)c1ccc2oc(=O)c(S(=O)(=O)c3ccc(C)cc3)cc2c1`, for which the Potency result is “inactive”. The result for `Cc1nc2ccccc2c2oc(C(=O)N3CCC(N4CCCCC4)CC3)cc12` reads 5.62 µM (active); that for `Cc1ccc(C2C=C(c3ccc4c(c3)OCO4)Nc3ncnn32)cc1` (stereo unspecified), “inactive”; that for `Cc1ccc2cccc(OCC(=O)Nc3ccc4c(c3)OCO4)c2n1`, “inactive”. The result for `O=C(C1CCCO1)N1CCN(C(=O)C23CC4CC(CC(C4)C2)C3)CC1` (stereo unspecified) reads “inactive”; that for `CCS(=O)(=O)N1CCN(Cc2c[nH]c3ccccc23)CC1`, “inactive”. Consider `CC(C)C1OC2(C)OC(=N)C1(C#N)C(C#N)(C#N)C2c1ccccc1` (stereo unspecified), for which the Potency entry is “inactive”. As for `CCN(CC)CCNC(=O)c1cc2c(-c3ccc(Cl)cc3)nn(C)c2s1`, the figure is 22.4 µM (active); as for `COc1ccc(-c2cn3nc(SCC(=O)NCC4CCCO4)ccc3n2)cc1` (stereo unspecified), “inactive”. The result for `Cc1ccc(C)c(N2CCN(C(=O)c3ccc(Cn4c(=S)[nH]c5ccc(N6CCOCC6)cc5c4=O)cc3)CC2)c1` reads “inactive”.

As for `CC(=O)/C=C/n1c(=S)oc2ccccc21`, the Potency was 9.47 µM (active). The result for `CCCc1cc(NCCCN(C)C)n2c(nc3ccccc32)c1C#N` reads “inactive”; that for `COCCN(C(=O)CCl)C(C(=O)NC1CCCCC1)c1ccccc1C` (stereo unspecified), 25.1 µM (active); that for `N#Cc1ccccc1CSc1nc2ccsc2c(=O)n1Cc1ccccn1`, “inactive”.

On to `COc1cc(/C=N/Nc2ccc([N+](=O)[O-])cc2S(=O)(=O)N2CCOCC2)cc(OC)c1OC`, for which the Potency entry is “inactive”.

Regarding `CCCCCCc1cc2cc(-c3nnc(-c4ccc(C)cc4)o3)c(=O)oc2cc1O`, the Potency result is “inactive”. For `Nc1nc(-c2ccc(Cl)cc2)c(N=Nc2ccc(S(=O)(=O)N3CCOCC3)cc2)s1`, the Potency was 29.9 µM (active). The result for `Cc1cc(C(=O)COC(=O)Cc2c(F)cccc2Cl)c(C)n1C` reads “inactive”; that for `CC(C)c1ccc(C2=CC(c3cccc(Cl)c3)n3ncnc3N2)cc1` (stereo unspecified), “inactive”. As for `CCOC(=O)/C(=C\c1ccc(Cl)cc1)c1nc(O)c2c(C)c(C)sc2n1`, the figure is 39.8 µM (active); as for `Cc1cc(N2CCN(C(=O)c3ccco3)CC2)n2nc(-c3cccc(Cl)c3)cc2n1`, 35.5 µM (active). The result for `Cc1cc(/C=C2\C(=N)N3N=C(S(C)(=O)=O)SC3=NC2=O)c(C)n1Cc1ccccc1` reads “inactive”; that for `CCOc1ccc(C(=O)CCN2CCOCC2)cc1`, 39.8 µM (active). Turning to `COc1ccc(-c2cc3c(=O)n(CC(=O)NCc4ccc(Cl)cc4)ncn3n2)cc1`, the Potency entry is “inactive”. On to `CCCc1cc(O)nc(SCC(=O)Nc2ccc(C)c(S(=O)(=O)N3CCCCC3)c2)n1`, for which the Potency result is “inactive”. Consider `S=C(Nc1ccc2nc(-c3ccccn3)c(-c3ccccn3)nc2c1)N1CCCCCC1`, for which the Potency entry was “inactive”. As for `COCCCn1c(C(=O)NC2CCCCC2)cc2c(=O)n3cccc(C)c3nc21`, the entry is “inactive”. On to `NC(=O)c1nsc(C(=O)N(c2ccccc2)C(C(=O)NCC2CCCO2)c2ccc3ncccc3c2)c1N` (stereo unspecified), for which the Potency entry is “inactive”. The result for `CCc1ccc(OCCSc2nc3ccccc3n2CC(=O)N2CCCCC2)cc1` reads 39.8 µM (active); that for `CCc1ccccc1N1C(=O)[C@@H]2Cc3ccccc3CN2C1=O`, “inactive”; that for `COc1ccc(-c2cc3ccc(O)c(CN4CCCCC4C)c3oc2=O)cc1OC` (stereo unspecified), “inactive”. The result for `CCCOC(=O)c1cccc(Nc2nc(-c3cccnc3)nc3ccccc23)c1` reads 35.5 µM (active); that for `CCCOc1c(Br)cc(C2C3=C(CCCC3=O)N(C)C3=C2C(=O)CCC3)cc1OC`, “inactive”; that for `N=C(N)Nc1nc(-c2ccccc2)c2ccccc2n1`, 1.41 µM (active).
